Screening data as filed in PubChem BioAssay.
HT1080 IDH1KD tx: qHTS for induction of synthetic lethality in tumor cells producing 2HG: qHTS for the HT-1080-IDH1KD cell line. HT-1080 IDH1 knockdown viability, ATP luminescence, 48 h. AID 686971, 2013. Potency, µM (titrated, usually from 46.1 µM), for inactives: at the highest dose activity, negative = toxicity, hits mostly cytotoxic. hit rate 2% among 360,000;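 note: potency is the fitted concentration of half-maximal effect; 0% = DMSO wells and -100% = cell-free medium wells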
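CellTiter-Glo luminescence after 48 h compound exposure at 37 degrees C of IDH1-knockdown HT-1080 cells in 5% FBS RPMI. %Activity scaled between DMSO wells and cell-free media wells, with curves fitted and assigned curve classes.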
IL1B secr inh: qHTS for Inhibitors of Inflammasome Signaling: IL-1-beta AlphaLISA Primary Screen; THP-1 LPS/ATP IL-1B secretion, AlphaLISA, 16 h; hits give low values; hit rate 4.7% among 360,000; activity change, % at 57.5 µM; AID 743279, 2014; in the data active = activity change below about -50%; inconclusive = mostly about -30% to -49%
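Secreted IL-1B measured by AlphaLISA bead assay after 16 h compound exposure of THP-1 cells; compounds (final up to 57.5 uM) added 1 h before LPS (250 ng/mL) and ATP (1.25 mM) stimulation; lower signal means less secretion.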
TDP1 cell CPT: qHTS for Inhibitors of human tyrosyl-DNA phosphodiesterase 1 (TDP1): qHTS in cells in presence of CPT | chicken DT40 Tdp1-/-;hTDP1 cells + 20 nM CPT, ATP luminescence, 48 h | hit rate 12% among 420,000 | Potency, µM (titrated, usually from 46.2 µM), for inactives: at the highest dose activity change, negative = growth inhibition, usual class: inhibitors | AID 686979, 2013; note: potency is the fitted concentration of half-maximal effect; nearly all actives have a fitted effect of over 55% in size
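Chicken DT40 Tdp1-/- cells stably complemented with human TDP1 were seeded at 400 cells/well in medium containing 20 nM camptothecin, exposed to pin-transferred compounds, and grown at 37 °C for at least 48 hr. Viability was read as ATP luminescence.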
HT1080-NT tox: qHTS for induction of synthetic lethality in tumor cells producing 2HG: qHTS for the HT-1080-NT fibrosarcoma cell line | HT-1080-NT fibrosarcoma viability, CellTiter-Glo ATP luminescence, 48 h | Potency, µM (highest dose often 46.1 µM), inactives show top-dose activity, negative = less viability, hits mostly cytotoxic | hit rate 1.6% among 360,000 | AID 686970, 2013;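 note: NT is the 2HG producing partner of a matched IDH1 knockdown line; potency is the fitted concentration of half-maximal effect; 0% = DMSO-treated cells and -100% = media-only wells without cells; nearly all actives have a fitted effect of over 55% in size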
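HT-1080-NT fibrosarcoma cells (2HG-overproducing), 750 cells/well in RPMI with 5% FBS, dosed after 2 h and incubated 48 h at 37C. CellTiter-Glo luminescence normalized to DMSO and no-cell wells; concentration-response curves fitted and classed.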
ELG1 DNA repair: qHTS screen for small molecules that inhibit ELG1-dependent DNA repair in human embryonic kidney (HEK293T) cells expressing luciferase-tagged ELG1 | hit rate 2.3% among 330,000 | AID 504467, 2011 | Potency, µM (doses to about 46.1 µM), for the others: top-dose activity change, negative = inhibition, hits mostly inhibitors | HEK293T ELG1-luciferase reporter, luminescence, 16 h; DNA damage induced by 5-fluorouridine; note: potency is the fitted concentration of half-maximal effect; nearly all actives have a fitted effect of over 55% in size
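Overnight (16 hr) co-exposure of 2,000 cells/well to 5-fluorouridine and compound at 37 °C preceded detection. Luciferase was quantified via ONE-Glo luminescence; loss of signal denotes inhibition.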
DT40 TDP1 no CPT: qHTS for Inhibitors of human tyrosyl-DNA phosphodiesterase 1 (TDP1): qHTS in cells in absence of CPT; DT40 Tdp1-/- hTDP1 cells, no CPT, ATP luminescence, 48 h; Potency, µM (series often up to 46.2 µM), for the others: at the top dose activity change, negative = growth inhibition, hits mostly inhibitors; hit rate 15% among 420,000; AID 686978, 2013; note: potency is the fitted concentration of half-maximal effect; nearly all actives have a fitted effect of over 55% in size
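Cells were dispensed at 400 per well, compounds added by pin tool, plates incubated ≥48 hr at 37 °C, then CellTiter-Glo added for 30 min at room temperature before luminescence reading. Line: DT40 Tdp1-/- complemented with hTDP1; camptothecin omitted.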
Starred values were filed as active, the others as inactive; i = inactive; u = inconclusive; x = no result given. Most compounds without a hit are left out; they make up all but 19% or so of the library. Unless noted, calls come from the whole dose curve; as a rule, active = well fitted curve in the direction sought with a large enough effect; inconclusive = small, poorly fitted or top-dose-only effect, or another doubt; inactive = no such curve, though single readings can be large; an effect the other way counts as inactive or inconclusive. Unless noted, % is set by controls: 0 for no effect and ±100 for the full control effect.

SMILES	HT1080 IDH1KD tx	IL1B secr inh	TDP1 cell CPT	HT1080-NT tox	ELG1 DNA repair	DT40 TDP1 no CPT
O=C(NC(Cc1ccccc1)C(=O)N1CCN(c2ccc(F)cc2)CC1)c1ccccc1 (stereo unspecified)	0%	7	u	3%	x	26µM*
COc1ccc(CC(N)c2csc(NC(=O)Nc3cccc(C(F)(F)F)c3)n2)cc1 (stereo unspecified)	16µM*	-57*	u	18µM*	x	u
C[C@@]12C(=O)OC(=O)[C@]1(C)C1CCC2O1	1.5µM*	-5	1%	1.5µM*	u	-5%
Cn1ncc([N+](=O)[O-])c1C(=O)Nc1nc2ccccc2n1CCN1CCCCC1	5%	u	-20%	3%	-20%	u
COc1ccc(/C=C2\C=Cc3ccccc32)cc1	x	x	4%	x	x	-28%
O=[N+]([O-])c1ccc(C=NNc2ccccc2)cc1	u	-6	-7%	-10%	x	u
CC(Cc1ccccn1)NC(=O)c1ccc(OC2CCN(CCc3ccccc3)CC2)cc1 (stereo unspecified)	-10%	i	18µM*	-12%	17%	u
Clc1nc2ccccc2cc1/C=N/Nc1nc2ccccc2[nH]1	-6%	23	u	u	u	15µM*
O=C(Cn1ncc(Cl)c(Cl)c1=O)c1ccc2c(c1)OCCO2	u	-99*	16µM*	u	u	23µM*
Cc1cnn(CCC(=O)NNC(=S)Nc2cccc(Cl)c2)c1	0.71µM*	10	-21%	0.79µM*	u	2%
CCOc1cc(/C=C2\SC(=N)N(c3nonc3N)C2=O)ccc1OCC(N)=O	13%	0	u	11%	4%	u
COCCCC1CCN(C(=O)c2cc(COc3ccc(C)nc3)on2)CC1	-13%	24	18µM*	u	9%	10µM*
CCC1(C)Cc2ccccc2-c2nc(NCCCO)n(-c3ccccc3)c(=O)c21 (stereo unspecified)	-11%	-6	2.1µM*	-1%	-17%	4.1µM*
COCCN(CC1CCCN(C2Cc3ccccc3C2)C1)C(=O)c1cccc(C)c1 (stereo unspecified)	-4%	-6	u	0%	7%	u
Cc1[nH]c2ccccc2c1C(O)c1ccncc1 (stereo unspecified)	-2%	37	26%	9%	-3%	-23%
COc1cccc(C(=O)C2CCCN(C(=O)c3ccc(C#CC(C)(C)O)cc3)C2)c1 (stereo unspecified)	-1%	-1	18µM*	-3%	u	15µM*
C[C@@H]1COC(=O)[C@H](Cc2ccc(F)cc2)CC/C=C/C[C@@H](CC(=O)N[C@H](CO)Cc2ccccc2)C(=O)N1	9%	-4	u	13%	5%	u
N#C/C(=C\c1cccc(Oc2ccccc2)c1)C(=O)N1CCOCC1	u	-100*	u	u	13%	u
N#Cc1ccc(S(=O)(=O)N2CCN(CC(=O)NCC3(N4CCOCC4)CCCCC3)CC2)cc1	3%	-5	-3%	4%	1%	-1%
Cc1ccc(CNS(=O)(=O)c2ccc(CN3C(=O)c4cccnc4C3=O)s2)o1	10%	3	7%	8%	21%	-1%
Cc1cc2ccccc2cc1C(=O)c1ccccc1	-15%	43	4%	-18%	x	-22%
CSc1ccccc1NC(=O)CSc1nnnn1-c1ccccc1SC	2%	-5	u	-2%	u	u
Cc1ccc(Cn2c(C(CO)Nc3nc(-c4ccc(F)cc4)cs3)nc3ccccc32)cc1 (stereo unspecified)	u	-69*	u	u	x	16µM*
O=C(c1ccco1)N1N=C(c2ccccc2)CC1c1ccc2nccnc2c1 (stereo unspecified)	-20%	-8	u	-8%	12%	u
Cc1noc(C)c1C(=O)Nc1nc(-c2ccc([N+](=O)[O-])cc2)cs1	-15%	14	u	-19%	-12%	u
SMILES	HT1080 IDH1KD tx	IL1B secr inh	TDP1 cell CPT	HT1080-NT tox	ELG1 DNA repair	DT40 TDP1 no CPT
Cc1ccc(S(=O)(=O)Nc2ccccc2N=Cc2ccc([N+](=O)[O-])cc2[N+](=O)[O-])cc1	-6%	-7	26µM*	1%	x	18µM*
COc1ccc(CN2CCC[C@]3(N[C@H](c4ccccc4)[C@@H]4C(=O)N(C)C(=O)[C@@H]43)C2=O)cc1	15%	-3	4%	8%	x	-25%
Cc1ccc(S(=O)(=O)N2CCN(c3nc(-c4ccncc4)nc4ccccc34)CC2)cc1	-28%	x	-16%	-11%	x	11µM*
Cc1cc(N2CCCC2)nc(N2C3CCC2CC(O)(c2ccc(F)cc2)C3)n1 (stereo unspecified)	x	x	x	x	-10%	x
COc1ccc(OC)c(C(C[N+](=O)[O-])c2c(C)cc3ccccn23)c1 (stereo unspecified)	18µM*	0	2.1µM*	23µM*	-8%	2.9µM*
Nc1nc2c(ncn2[C@@H]2O[C@H](CNS(=O)(=O)C3CC3)[C@@H](O)[C@H]2O)c(=O)[nH]1	8%	11	4%	19%	x	0%
CCOc1ccccc1NC(=O)COC(=O)c1c(CC)noc1C	-5%	11	-9%	-16%	11%	-22%
COCc1cc(=O)[nH]c(Nc2nc3ccccc3o2)n1	u	54	10µM*	-28%	u	8.9µM*
O=C(O)[C@H]1CN(C/C=C/P(=O)(O)O)CCN1	x	x	7%	x	x	1%
CS/C(Nc1cc(Cl)ccc1Cl)=C(/C#N)C(=O)c1ccco1	u	-13	9.2µM*	-25%	u	16µM*
